# Measurements as given in PubChem BioAssay (NCATS).
# Inconclusive results are not listed. Where a call stands in place of a potency, no number is given. Values without a mark were called inactive. Activity calls are given as the source filed them. The call rests on the fitted dose curve; in most records, active means well fitted inhibition curve with a large enough effect; inconclusive means small, poorly fitted or top-dose-only effect; inactive means no such curve, though single readings can be large or run the other way.
# Tests used:
# [1] = test system: Zika virus NS2B-NS3 protease (unlinked complex); assay: Primary screen GU Rhodamine qHTS for Zika virus inhibitors: Unlinked NS2B-NS3 protease assay (AID 1347159); further: nearly all actives have a fitted effect of over 60% in size
# Method in brief: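 In dose–response format, inhibition of unlinked protease (25 nM) was measured with 1.5 microM bis-peptide Rhodamine110 substrate. Aprotinin served as the intraplate control.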
# [2] = test system: Zika virus NS2B-NS3 protease (linked construct); assay: Primary screen NINDS Rhodamine qHTS for Zika virus inhibitors (AID 1347160); further: nearly all actives have a fitted effect of over 55% in size
# Method in brief: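 Each compound, titrated, sat 15 min with 25 nM linked protease before 1.5 microM Rhodamine110 substrate went in. Fluorescence gain over the next 15 min, in pH 8.0 Tris with Tween 20, gave Hill-fitted curves.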
# Potency means the concentration at half of the fitted maximal effect.
Compound,Potency [1],Potency [2],"activity change, negative = inhibition [1]"
C=CC(C)(O)CC/C=C(\C)C1CC=C(C)C(=O)O1 (stereo not given),inactive,inactive,–
NC(Cc1c[nH]c2ccc(O)cc12)C(=O)O (stereo not given),inactive,inactive,–
CC(C)=CCC/C(C)=C/CO[C@@H]1O[C@H](CO[C@@H]2O[C@@H](CO)[C@H](O)[C@H]2O)[C@@H](O)[C@H](O)[C@H]1O,inactive,inactive,–
CC1CCC2(C(=O)OC3OC(CO)C(O)C(O)C3O)CCC3(C)C(=CCC4C5(C)CCC(O)C(C)(CO)C5CCC43C)C2C1(C)O (stereo not given),inactive,inactive,–
CC(=O)OC1C(O)C(C)(O)C(/C=C/C(=O)O)C2(C)CCCC(C)(C)C12 (stereo not given),inactive,inactive,–
O=C(/C=C/c1ccc(O)cc1)OCC1OC(O)C(OC2OC(CO)C(O)C(O)C2O)C(O)C1O (stereo not given),inactive,inactive,–
COc1cc(/C=C/CO[C@@H]2O[C@H](CO)[C@@H](O)[C@H](O)[C@H]2O)cc(OC)c1O[C@@H]1O[C@H](CO)[C@@H](O)[C@H](O)[C@H]1O,inactive,inactive,–
NC(=O)c1ccc(F)c2c1C[C@@H](N(C1CCC1)C1CCC1)CO2,inactive,inactive,–
C=C1CC[C@@H]2C(C)(C)CCC[C@@]2(C)[C@@H]1CC/C(=C/C(=O)OC)COC(C)=O,inactive,inactive,–
COc1cc(C2Oc3c(OC)cc(/C=C/C(=O)OC4CC(O)(C(=O)O)CC(O)C4O)cc3C2CO)ccc1O (stereo not given),inactive,inactive,–
COc1cc(OC)cc(-c2ccc3c(-c4ccc(F)cc4)[nH]nc3n2)c1,inactive,inactive,–
C[C@@H](NC(=O)c1cc(C(=O)N[C@@H](Cc2ccccc2)[C@H](O)CNC2CC2)cc(N(C)S(C)(=O)=O)c1)c1ccccc1,inactive,inactive,–
CC/C=C/C=C/C1(C)OC(CC(CO)OC)=CC1=O (stereo not given),inactive,inactive,–
COc1cc(C(=O)OC[C@H]2O[C@@H](OC(C)(C)C(=O)O)[C@H](O)[C@@H](O)[C@@H]2O)cc(OC)c1O,inactive,inactive,–
CN(C)C(=O)C(O)C(Cc1ccccc1)NC(=O)c1cc2cc(Cl)ccc2[nH]1 (stereo not given),inactive,inactive,–
CC1OC(O[C@@H]2[C@@H](O)[C@H](OC(=O)[C@]34CCC(C)(C)C[C@H]3C3=CCC5[C@@]6(C)CC[C@H](O[C@@H]7O[C@H](C(=O)O)[C@@H](O)[C@H](O[C@@H]8OC[C@@H](O)[C@H](O)[C@H]8O)[C@H]7O[C@@H]7O[C@H](CO)[C@H](O)[C@H](O)[C@H]7O)[C@@](C)(C=O)C6CC[C@@]5(C)[C@]3(C)C[C@H]4O)O[C@H](C)[C@@H]2OC2OC(C)C(OC3OCC(O)C(O)C3O)C(O)C2O)C(O)C(O)C1O (stereo not given in full),–,inactive,7.56% [at 19.1 µM]
COc1ccc([C@H]2OC[C@H]3[C@@H]2CO[C@@H]3c2ccc(O[C@@H]3O[C@H](CO)C(O)[C@H](O)[C@H]3O)c(OC)c2)cc1OC (stereo not given in full),inactive,inactive,–
C=C1C2(C)CC3C4(C)OC(C5OC56C4=CC(=O)OC6(C)C)C3(C)C13C(=O)OC(C)C3(O)C2=O (stereo not given),inactive,inactive,–
CCC(=O)N1CCc2cc(OC)c(O)cc2C1,inactive,inactive,–
CC1(C)CCC[C@@]2(C)[C@H]1[C@H](O)C=C(CO)[C@]2(O)CO,inactive,inactive,–
CCCN(CCN1CCN(c2ccccc2OC)CC1)C1CCc2ncsc2C1 (stereo not given),inactive,inactive,–
C/C=C(\C)C(=O)OC[C@H]1O[C@@H](O[C@H]2[C@@H](O[C@H]3O[C@H](COC(=O)/C(C)=C/C)[C@@H](O)[C@H](O)[C@H]3O[C@@H]3O[C@H](COC(=O)/C(C)=C/C)[C@@H](O)[C@H](OC(=O)/C(C)=C/C)[C@H]3O)O[C@H](COC(=O)/C(C)=C/C)[C@@H](O)[C@@H]2O)[C@H](O)[C@@H](O)[C@@H]1O,inactive,inactive,–
CCOC(=O)C(CCc1ccccc1)NC(C)C(=O)N1Cc2ccccc2CC1C(=O)O (stereo not given),inactive,inactive,–
Cc1occc(=O)c1O[C@@H]1O[C@H](CO[C@@H]2OC[C@](O)(CO)[C@H]2O)[C@@H](O)[C@H](O)[C@H]1O,inactive,inactive,–
COc1ccc(/C=C/C(=O)N2CCCC2)cc1,inactive,inactive,–

Compound,Potency [1],Potency [2],"activity change, negative = inhibition [1]"
C[C@@H]1O[C@@H](O[C@H]2[C@@H]3C=CO[C@@H](O[C@@H]4O[C@H](CO)[C@@H](O)[C@H](O)[C@H]4O)[C@@H]3[C@@]3(CO)O[C@@H]23)[C@H](O)[C@H](OC(=O)/C=C/c2ccc(O)cc2)[C@H]1OC(=O)/C=C/c1ccc(O)cc1,inactive,inactive,–
CC(C)(O)C1OC1C1=CC(=O)C2(C)OC2C1O (stereo not given),inactive,inactive,–
CC(C)NC(=O)c1ccc(C#Cc2ccncc2)cn1,inactive,inactive,–
OC[C@@]1(O)CO[C@@H](OC[C@H]2O[C@@H](Oc3ccccc3)[C@H](O)[C@@H](O)[C@@H]2O)[C@@H]1O,inactive,inactive,–
N#Cc1cccc(-c2nc(-c3cccnc3)no2)c1,inactive,inactive,–
COC(=O)C1=COC(O[C@@H]2O[C@H](CO)[C@@H](O)[C@H](O)[C@H]2O)[C@@H]2[C@@](C)(O)[C@@H](OC(=O)/C=C/c3ccccc3)C[C@]12O (stereo not given in full),inactive,inactive,–
CC(=O)O[C@@H]1CC2C(C)(C)C(=O)C=C[C@]2(C)C2CC[C@]3(C)C(=CC(=O)[C@@H]3c3ccoc3)[C@@]21C (stereo not given in full),inactive,inactive,–
CC(=O)OCC1OC(O[C@H]2CC[C@]34C[C@]35CC(O)[C@]3(C)[C@@H]([C@H](C)CC/C=C(\C)C(=O)O)C(O)C[C@@]3(C)C5CC[C@H]4C2(C)C)C(O)C(O)C1OC1OCC(O)C(O)C1O (stereo not given in full),inactive,inactive,–
CC(C)/C=C1/NC(=O)C(C(C)C)n2c1nc1c(O)cccc1c2=O (stereo not given),inactive,inactive,–
COc1ccc2c(c1)N1C(=O)C[C@@]34C=CC[N@+]5([O-])CC[C@H]2[C@H](CC3)[C@@]145,inactive,inactive,–
COC(=O)[C@H](O)[C@H]1C(C)(C)[C@H](OC(C)=O)[C@@]2(O)C(=O)[C@]1(C)C1CC[C@]3(C)C(CC(=O)O[C@H]3c3ccoc3)[C@]13O[C@@H]32 (stereo not given in full),inactive,inactive,–
C[C@]12CC/C(=N\OCC(=O)O)C=C1CC[C@@H]1[C@@H]2[C@@H](O)C[C@@]2(C)[C@H]1CC[C@]2(O)C(=O)CO,inactive,inactive,–
CC(C)=C1C[C@@]2(C)C(=CC1=O)CC[C@@H](O)[C@@H]2C,inactive,inactive,–
CCC(C)C1NC(=O)C2C(C)CCN2C(=O)C(CC(O)CO)OC(=O)CCNC(=O)C(C)N(C)C(=O)C(C(C)C)N(C)C1=O (stereo not given),inactive,inactive,–
C=C1CC23CC1CCC2C12OC(=O)C(C)(C(O)C(O)C1O)C2C3C(=O)O (stereo not given),inactive,inactive,–
C/C=C(\C)C(=O)OC1C(C)C2(O)C3C=C(C)C(=O)C3CC(CO)=CC2C2C(C)(C)C12OC(C)=O (stereo not given),inactive,inactive,–
CC1(C)C[C@H](O)C[C@@]2(C)[C@H]1[C@H](O)C=C1COC(=O)[C@@]12O,inactive,inactive,–
CC(NC(=O)CC(=O)O)C(=O)Nc1ccccc1C(N)=O (stereo not given),inactive,inactive,–
C=CC1(C)CC=C2C(CCC3C(C)(C(=O)O)CCCC23C)C1 (stereo not given),5.62 µM (active),14.1 µM (active),–
CC(C)=CCC[C@](C)(O[C@@H]1O[C@H](CO[C@@H]2O[C@@H](CO)[C@H](O)[C@H]2O)[C@@H](O)[C@H](O)[C@H]1O)[C@H]1CC[C@]2(C)[C@@H]1[C@H](O)C[C@@H]1[C@@]3(C)CC[C@H](O[C@@H]4O[C@H](CO)[C@@H](O)[C@H](O)[C@H]4O[C@@H]4O[C@H](CO)[C@@H](O)[C@H](O)[C@H]4O)C(C)(C)[C@@H]3CC[C@]12C,inactive,inactive,–
Cc1cccc(-c2nn3c(c2-c2ccnc4ccc(C(N)=O)cc24)CCC3)n1,inactive,inactive,–
C[C@H]1CC[C@@]2(OC1)O[C@H]1CC3C4CC[C@H]5C[C@@H](O[C@@H]6O[C@H](CO)[C@H](O[C@@H]7O[C@H](CO)[C@@H](O)[C@H](O[C@@H]8OC[C@@H](O)[C@H](O)[C@H]8O)[C@H]7O[C@@H]7O[C@H](CO)[C@@H](O)[C@H](O)[C@H]7O)[C@H](O)[C@H]6O)[C@H](O)C[C@]5(C)C4=CC(=O)[C@]3(C)[C@H]1[C@@H]2C (stereo not given in full),inactive,inactive,–
C[C@@H]1O[C@@H](O[C@H]2[C@@H]3C=CO[C@@H](O[C@@H]4O[C@H](CO)[C@@H](O)[C@H](O)[C@H]4O)[C@@H]3[C@@]3(CO)O[C@@H]23)[C@H](O)[C@H](O)[C@H]1OC(=O)/C=C/c1ccc(O)cc1,inactive,inactive,–
C[C@@H]1O[C@@H](O[C@@H]2[C@@H](O)[C@H](O[C@@H]3[C@@H](O)[C@@H](O)[C@H](O[C@H]4[C@H](OC(=O)[C@]56CCC(C)(C)C[C@H]5C5=CCC7[C@@]8(C)C[C@H](O)[C@H](O[C@@H]9O[C@H](C(=O)O)[C@@H](O)[C@H](O)[C@H]9O)[C@@](C)(CO)C8[C@H](O)C[C@@]7(C)[C@]5(C)C[C@H]6O)O[C@@H](CO)[C@@H]4O)O[C@H]3C)OC[C@H]2O)[C@H](O)[C@H](O)[C@H]1O (stereo not given in full),–,inactive,24.9% [at 19.1 µM]
CC1OC(O[C@@H]2[C@H](O)[C@@H](OC3OC(CO)C(O)C(O)C3O)[C@H](OC(=O)[C@]34CCC(C)(C)C[C@H]3C3=CCC5[C@@]6(C)CC[C@H](O[C@@H]7O[C@H](C(=O)O)[C@@H](O)[C@H](O[C@@H]8OC[C@@H](O)[C@H](O)[C@H]8O)[C@H]7O[C@@H]7O[C@H](CO)[C@H](O)[C@H](O)[C@H]7O)[C@@](C)(C=O)C6CC[C@@]5(C)[C@]3(C)C[C@H]4O)O[C@@H]2C)C(O)C(O)C1OC1OCC(O)C(O)C1O (stereo not given in full),–,inactive,87.6% [at 19.1 µM]
